Where “and” joins values, the source holds several entries; their conditions need not be identical. Equal values may be shown once. Some structures have more than one record in an assay (separate samples or runs), and their calls can disagree. Calls of active or inactive are those of the source. Unless noted, the call rests on the fitted dose curve; in most records, active means well fitted curve in the direction sought with a large enough effect in the repeat runs; inconclusive means weak or mixed curves; inactive means no such curve, though single readings can be large; an effect the other way counts as inactive or inconclusive.
Tests used:
[1] = qHTS assay to identify small molecule antagonists of the thyroid receptor (TR) signaling pathway - cell viability counter screen (AID 743064); further: nearly all actives have a fitted effect of over 50% in size; further: potency means the concentration at half of the fitted maximal effect
Summary of the method: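 Rat GH3 pituitary tumor cells stably expressing two TR response elements driving luciferase were plated, rested 4 h, then dosed with library compounds and T3 (1 nM final). After 23.5 h at 37 °C, CellTiter-Fluor was added for 30 min and fluorescence recorded.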

[2] = qHTS assay to identify small molecule antagonists of the thyroid receptor (TR) signaling pathway (AID 743065); further: nearly all actives have a fitted effect of over 55% in size; further: potency means the concentration at half of the fitted maximal effect
Summary of the method: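 GH3.TRE-Luc rat pituitary cells (two TREs driving luciferase) were dosed with compound, then stimulated with 1 nM T3 (final) for 23.5 h at 37 C. ONE-Glo luminescence was the read-out, with CellTiter-Fluor fluorescence as the cytotoxicity counter-screen.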

[3] = system: thyroid hormone receptor (rat, GH3 cells); assay: qHTS assay to identify small molecule agonists of the thyroid receptor (TR) signaling pathway (AID 743066; calls by dose curve)
[4] = molecular target: Estrogen receptor (Homo sapiens) (UniProt P03372); assay: qHTS assay to identify small molecule antagonists of the estrogen receptor alpha (ER-alpha) signaling pathway (AID 743069; active means well fitted curve in the direction sought with a large enough effect in the signal ratio in the repeat runs, not every such curve was filed as active; inconclusive means weak or mixed curves, or effect the other way; inactive means no such curve, though single readings can be large or run the other way; the % refers to the signal ratio; further: potency means the concentration at half of the fitted maximal effect)
Summary of the method: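 In this cell-based reporter format, GripTite HEK293 cells harbouring ER-alpha-UAS-bla were grown overnight with 2% charcoal-stripped FBS, dosed with DMSO-dissolved compounds, then challenged with 17beta-estradiol. After 18 hr at 37C, beta-lactamase activity was detected by FRET fluorescence.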

[5] = molecular target: Estrogen receptor (Homo sapiens) (UniProt P03372); assay: qHTS assay to identify small molecule agonists of the estrogen receptor alpha (ER-alpha) signaling pathway (AID 743075; calls by dose curve; further: potency means the concentration at half of the fitted maximal effect)
[6] = molecular target: Estrogen receptor (Homo sapiens) (UniProt P03372); assay: qHTS assay to identify small molecule agonists of the estrogen receptor alpha (ER-alpha) signaling pathway using the BG1 cell line (AID 743079); conditions: BG1Luc4E2 cells, ERE-luciferase agonist, 22 h; activation: at 70.3 µM (top of the series) unless noted; further: nearly all actives have a fitted effect of over 20% in size; further: potency means the concentration at half of the fitted maximal effect
[7] = qHTS assay to identify small molecule antagonists of the estrogen receptor alpha (ER-alpha) signaling pathway using the BG1 cell line (AID 743080; calls by dose curve;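 further: BG1 cells stimulated with 17beta-estradiol alongside compound; nearly all actives have a fitted effect of over 25% in size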; further: potency means the concentration at half of the fitted maximal effect)
Summary of the method: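 After 5 days in phenol-red-free 10% charcoal-stripped FBS medium, BG1-Luc-4E2 cells were seeded, left 24 h at 37 C, co-treated with compounds and 17beta-estradiol for 21.5 h, then assayed for viability and luciferase.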

[8] = qHTS assay to identify small molecule antagonists of the estrogen receptor alpha (ER-alpha) signaling pathway using the BG1 cell line - cell viability counter screen (AID 743081);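 further: compound given together with 17beta-estradiol as the ER stimulus; nearly all actives have a fitted effect of over 45% in size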; further: potency means the concentration at half of the fitted maximal effect
[9] = molecular target: Aromatase (Homo sapiens) (UniProt P11511); assay: qHTS assay to identify aromatase inhibitors (AID 743083); further: nearly all actives have a fitted effect of over 55% in size; further: potency means the concentration at half of the fitted maximal effect
[10] = qHTS assay to identify aromatase inhibitors - cell viability counter screen (AID 743084);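 further: cells stimulated with testosterone during compound exposure; nearly all actives have a fitted effect of over 55% in size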; further: potency means the concentration at half of the fitted maximal effect
[11] = molecular target: Aryl hydrocarbon receptor (Homo sapiens) (UniProt P35869); assay: qHTS assay to identify small molecule that activate the aryl hydrocarbon receptor (AhR) signaling pathway (AID 743085);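 further: HG2L7.5c1 human HepG2 liver cells with stably integrated DRE-driven firefly reporter; nearly all actives have a fitted effect of over 15% in size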
Summary of the method: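 Compounds were tested in HepG2 hepatocellular carcinoma cells harbouring a stably integrated luciferase gene under control of 20 DREs. Increased reporter signal after 24 h treatment at 37C was taken as AhR activation.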

[12] = qHTS assay to identify small molecule that activate the aryl hydrocarbon receptor (AhR) signaling pathway - cell viability counter screen (AID 743086); further: nearly all actives have a fitted effect of over 45% in size; further: potency means the concentration at half of the fitted maximal effect
Summary of the method: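 HepG2-AhR-luc (HG2L7.5c1) cells, 4000/well, treated 24 h at 37 C with compound; viability measured as CellTiter-Fluor fluorescence after 30 min in the same wells as the luciferase read.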

[13] = qHTS assay to identify small molecule antagonists of the estrogen receptor alpha (ER-alpha) signaling pathway - cell viability counter screen (AID 743074; calls by dose curve; further: nearly all actives have a fitted effect of over 45% in size; further: potency means the concentration at half of the fitted maximal effect)
[14] = qHTS assay for small molecule activators of the heat shock response signaling pathway - cell viability counter screen (AID 743209); further: nearly all actives have a fitted effect of over 50% in size; further: potency means the concentration at half of the fitted maximal effect
Summary of the method: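 Viability of HSE-bla HeLa cells is measured with CellTiter-Glo in the wells already used for the reporter read. Compound exposure lasts 5 h at 37 C, and luminescence is read after 30 min at room temperature.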

[15] = molecular target: Peroxisome proliferator-activated receptor gamma (Homo sapiens) (UniProt P37231); assay: qHTS assay to identify small molecule agonists of the peroxisome proliferator-activated receptor gamma (PPARg) signaling pathway (AID 743094; active means well fitted activation curve with a large enough effect in the signal ratio in the repeat runs, not every such curve was filed as active; inconclusive means weak or mixed curves, or effect the other way; inactive means no such curve, though single readings can be large or run the other way; the % refers to the signal ratio)
Summary of the method: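 Reporter activation was scored by fluorescence of cleaved LiveBLAzer B/G substrate (1 h, room temperature) in PPARg-bla HEK293H cells previously treated 17 h at 37C with DMSO-dissolved compounds.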

[16] = molecular target: Peroxisome proliferator-activated receptor gamma (Homo sapiens) (UniProt P37231); assay: qHTS assay to identify small molecule antagonists of the peroxisome proliferator-activated receptor gamma (PPARg) signaling pathway (AID 743191; calls by dose curve; further: nearly all actives have a fitted effect of over 30% in size)
Summary of the method: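 GeneBLAzer PPARg UAS-bla HEK293H cells, 5 h post-plating, exposed to compounds 17 h at 37C. LiveBLAzer B/G FRET substrate added for 1 h at room temperature; beta-lactamase reporter read by fluorescence intensity.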

[17] = qHTS assay for small molecule agonists of the antioxidant response element (ARE) signaling pathway (AID 743202; active means well fitted activation curve with a large enough effect in the signal ratio in the repeat runs, not every such curve was filed as active; inconclusive means weak or mixed curves, or effect the other way; inactive means no such curve, though single readings can be large or run the other way; the % refers to the signal ratio)
Summary of the method: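 HepG2 ARE-bla cells; 16 h treatment at 37 C; FRET-based beta-lactamase fluorescence read after 2 h substrate incubation at room temperature.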

[18] = qHTS assay for small molecule agonists of the antioxidant response element (ARE) signaling pathway - cell viability counter screen (AID 743203; calls by dose curve; further: nearly all actives have a fitted effect of over 55% in size; further: potency means the concentration at half of the fitted maximal effect)
Summary of the method: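 Viability counter screen: stably transfected ARE-bla HepG2 line, 16 hrs compound exposure at 37C/5% CO2, ATP-based CellTiter-Glo luminescence measured in the reporter wells.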

[19] = qHTS assay for small molecule activators of the heat shock response signaling pathway (AID 743210; active means well fitted activation curve with a large enough effect in the signal ratio in the repeat runs, with a control signal flat, not every such curve was filed as active; inconclusive means weak or mixed curves; the % refers to the signal ratio;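 further: HeLa cells with beta-lactamase reporter driven by heat shock elements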)
Summary of the method: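 Following overnight attachment, HSE-bla HeLa cells received test compounds for 5 h at 37 C; beta-lactamase activity was then detected via FRET substrate fluorescence.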

[20] = qHTS assay to identify small molecule antagonists of the peroxisome proliferator-activated receptor gamma (PPARg) signaling pathway - cell viability counter screen (AID 743194); conditions: Potency: co-treated with 50 nM rosiglitazone unless noted; further: nearly all actives have a fitted effect of over 55% in size
Summary of the method: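 Cytotoxicity counter screen in PPARg-bla HEK293H cells, same wells as reporter assay. Compounds plus 50 nM rosiglitazone (final) for 17 h at 37 C, then viability read by CellTiter-Glo luminescence.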
On the % scale 0 is the no-effect control and ±100 the full control effect.

Sequence of Estrogen receptor (Homo sapiens) (P03372 whole entry, looked up): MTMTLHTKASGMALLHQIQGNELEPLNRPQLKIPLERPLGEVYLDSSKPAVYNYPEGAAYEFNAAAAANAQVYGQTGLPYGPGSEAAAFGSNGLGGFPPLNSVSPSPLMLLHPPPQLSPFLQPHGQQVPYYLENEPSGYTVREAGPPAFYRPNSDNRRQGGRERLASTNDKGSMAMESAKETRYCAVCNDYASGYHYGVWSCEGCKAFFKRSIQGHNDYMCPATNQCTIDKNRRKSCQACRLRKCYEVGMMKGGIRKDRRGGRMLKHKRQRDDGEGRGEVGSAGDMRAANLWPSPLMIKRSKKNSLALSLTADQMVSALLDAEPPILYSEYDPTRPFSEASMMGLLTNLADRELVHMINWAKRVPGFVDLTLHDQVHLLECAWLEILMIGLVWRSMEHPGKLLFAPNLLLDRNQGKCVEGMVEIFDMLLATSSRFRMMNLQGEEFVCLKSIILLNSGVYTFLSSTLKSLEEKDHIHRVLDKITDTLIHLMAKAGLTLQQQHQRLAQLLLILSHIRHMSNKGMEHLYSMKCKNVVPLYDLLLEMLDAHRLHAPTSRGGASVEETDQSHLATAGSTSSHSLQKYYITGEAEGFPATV
Sequence of Aryl hydrocarbon receptor (Homo sapiens) (P35869 whole entry, looked up): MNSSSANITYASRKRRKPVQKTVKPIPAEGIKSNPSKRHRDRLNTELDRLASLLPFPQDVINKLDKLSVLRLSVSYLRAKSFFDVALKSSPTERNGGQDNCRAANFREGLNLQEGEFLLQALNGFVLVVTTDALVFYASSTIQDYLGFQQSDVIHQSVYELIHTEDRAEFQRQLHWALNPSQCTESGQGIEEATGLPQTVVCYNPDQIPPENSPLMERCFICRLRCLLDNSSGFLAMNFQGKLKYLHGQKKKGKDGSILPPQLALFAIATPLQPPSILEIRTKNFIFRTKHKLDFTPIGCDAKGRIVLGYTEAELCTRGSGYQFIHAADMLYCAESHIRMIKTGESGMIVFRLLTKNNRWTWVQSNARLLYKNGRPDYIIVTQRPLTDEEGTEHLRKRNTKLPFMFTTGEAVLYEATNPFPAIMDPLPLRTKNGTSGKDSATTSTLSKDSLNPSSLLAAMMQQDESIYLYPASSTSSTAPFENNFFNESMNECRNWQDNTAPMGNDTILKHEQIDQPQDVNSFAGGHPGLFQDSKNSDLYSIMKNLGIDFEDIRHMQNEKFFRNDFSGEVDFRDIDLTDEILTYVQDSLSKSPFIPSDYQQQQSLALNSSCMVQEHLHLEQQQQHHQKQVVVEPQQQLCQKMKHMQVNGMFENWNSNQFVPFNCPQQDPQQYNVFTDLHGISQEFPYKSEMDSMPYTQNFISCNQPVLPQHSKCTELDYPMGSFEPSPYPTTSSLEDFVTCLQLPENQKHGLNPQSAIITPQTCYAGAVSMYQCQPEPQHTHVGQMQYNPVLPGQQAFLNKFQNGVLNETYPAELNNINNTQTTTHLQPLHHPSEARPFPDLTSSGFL
Sequence of Peroxisome proliferator-activated receptor gamma (Homo sapiens) (P37231 whole entry, looked up): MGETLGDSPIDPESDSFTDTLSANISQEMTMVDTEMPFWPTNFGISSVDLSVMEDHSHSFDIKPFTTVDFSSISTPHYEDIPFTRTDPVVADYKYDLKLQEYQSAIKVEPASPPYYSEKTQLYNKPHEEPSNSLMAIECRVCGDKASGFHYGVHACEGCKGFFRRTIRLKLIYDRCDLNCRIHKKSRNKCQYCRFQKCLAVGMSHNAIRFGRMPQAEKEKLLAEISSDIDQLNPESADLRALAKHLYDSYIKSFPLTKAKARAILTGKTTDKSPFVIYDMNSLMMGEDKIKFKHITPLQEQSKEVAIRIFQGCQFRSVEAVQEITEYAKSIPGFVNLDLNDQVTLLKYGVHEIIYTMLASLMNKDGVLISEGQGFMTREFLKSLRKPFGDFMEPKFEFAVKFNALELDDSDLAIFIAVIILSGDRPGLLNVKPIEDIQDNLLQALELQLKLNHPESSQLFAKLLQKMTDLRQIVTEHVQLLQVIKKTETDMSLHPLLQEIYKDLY
Sequence of Aromatase (Homo sapiens) (P11511 whole entry, looked up): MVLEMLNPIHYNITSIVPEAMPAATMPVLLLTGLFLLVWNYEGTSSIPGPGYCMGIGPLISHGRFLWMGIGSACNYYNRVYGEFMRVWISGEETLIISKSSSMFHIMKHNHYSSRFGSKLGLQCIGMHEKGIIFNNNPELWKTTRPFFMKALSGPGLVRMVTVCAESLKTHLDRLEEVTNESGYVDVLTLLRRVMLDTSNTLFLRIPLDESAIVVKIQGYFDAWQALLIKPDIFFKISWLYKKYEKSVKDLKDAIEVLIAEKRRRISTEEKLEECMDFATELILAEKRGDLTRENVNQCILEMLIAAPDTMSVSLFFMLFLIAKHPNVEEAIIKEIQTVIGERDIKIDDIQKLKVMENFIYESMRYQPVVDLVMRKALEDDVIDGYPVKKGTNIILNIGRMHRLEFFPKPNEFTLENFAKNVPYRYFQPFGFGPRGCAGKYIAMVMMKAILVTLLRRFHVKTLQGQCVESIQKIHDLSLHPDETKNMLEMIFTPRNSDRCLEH

CCCCCCCCCc1ccc(O)cc1
active: Potency [1] 39 µM | Potency [2] 30.9 µM | Potency [6] 6.93 µM | Potency [9] 49.1 µM | Potency [10] 55 µM
inactive: Potency [3] | Potency [4] | Potency [5] | Potency [7] | Potency [8] | Potency [11] | Potency [12]

C=CC(=O)OCC(CC)(COC(=O)C=C)COC(=O)C=C
active: Potency [1] 4.99 µM and 6.86 µM | Potency [2] 3.15 µM and 4.33 µM | Potency [13] 56.4 µM and 54.9 µM | Potency [5] 22.5 µM [inconclusive] and 9.77 µM [inconclusive] | Potency [8] 79 µM and 54.5 µM | Potency [9] 4.99 µM and 6.86 µM | Potency [10] 6.28 µM and 6.86 µM | Potency [12] 31.5 µM and 27.3 µM | Potency [14] 3.56 µM and 1.55 µM
inactive: Potency [3] | Potency [11]

CCNCC
inactive: Potency [1] | Potency [2] | Potency [3] | Potency [13] | Potency [8] | Potency [9] | Potency [10] | Potency [11] | Potency [12] | Potency [15] | Potency [16] | Potency [17] | Potency [18] | Potency [14] | Potency [19]

CCOP(=S)(OCC)OP(=S)(OCC)OCC
inactive: Potency [1] | Potency [2] | Potency [3] | Potency [13] | Potency [8] | Potency [9] | Potency [10] | Potency [11] | Potency [12] | Potency [15] | Potency [16] | Potency [17] | Potency [18] | Potency [14] | Potency [19]

COP(=S)(OC)Oc1ccc(Sc2ccc(OP(=S)(OC)OC)cc2)cc1
43.3 µM (active) and inactive: Potency [18]
inactive: Potency [1] | Potency [2] | Potency [3] | Potency [13] | Potency [5] | Potency [8] | Potency [9] | Potency [10] | Potency [11] | Potency [12] | Potency [15] | Potency [17] | Potency [14]
active: Potency [4] 21.9 µM [inconclusive] | Potency [7] 29.8 µM

ClC(Cl)(Cl)Br
inactive: Potency [1] | Potency [2] | Potency [3] | Potency [13] | Potency [8] | Potency [9] | Potency [10] | Potency [11] | Potency [12] | Potency [15] | Potency [16] | Potency [20] | Potency [17] | Potency [18] | Potency [14] | activation [19] -1.07% [at 13.2 µM]

Clc1ccccc1-c1nnc(-c2ccccc2Cl)nn1
active: Potency [6] 27.1 µM and 43.1 µM
inactive: Potency [1] | Potency [2] | Potency [3] | Potency [13] | Potency [5] | Potency [8] | Potency [9] | Potency [10] | Potency [11] | Potency [12] | Potency [15] | Potency [16] | Potency [20] | Potency [17] | Potency [14] | Potency [19]

Cc1ccc([N+](=O)[O-])cc1
inactive: Potency [1] | Potency [2] | Potency [3] | Potency [4] | Potency [5] | Potency [6] | Potency [7] | Potency [8] | Potency [9] | Potency [10] | Potency [11] | Potency [12] | Potency [15] | Potency [16] | Potency [20] | Potency [17] | Potency [14] | Potency [19]
